# Screens from PubChem.
# An excerpt weighted towards active compounds, which were near 19% of everything screened.
# IL-1B inflam inh: blocks inflammasome-driven IL-1 beta release; AID 743279; hit rate 4.7% among 360,000; activity change, % at 57.5 µM; THP-1 LPS/ATP IL-1B secretion, AlphaLISA, 16 h; hits give low values; in the data active means activity change below about -50%; inconclusive means mostly about -30% to -49%
#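 THP-1 cells pretreated 1 hr with compounds (up to 57.5 uM final), then stimulated with LPS (250 ng/mL final) plus ATP (1.25 mM final); secreted IL-1B measured by AlphaLISA after 16 hr, decreased signal indicating inhibition.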
# HT1080-NT tox: kills 2HG-producing HT-1080-NT fibrosarcoma cells. Potency, µM (series often up to 46.1 µM), inactives show top-dose activity, negative = less viability, actives largely listed as cytotoxic. HT-1080-NT fibrosarcoma viability, CellTiter-Glo ATP luminescence, 48 h. hit rate 1.6% among 360,000;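 further: NT is the 2HG producing partner of a matched IDH1 knockdown line; potency means the concentration at half of the fitted maximal effect; 0% = DMSO-treated cells and -100% = media-only wells without cells; nearly all actives have a fitted effect of over 55% in size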
#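 HT-1080-NT; 750 cells/well; 5% FBS RPMI; 48 h compound, 37 degrees C; CellTiter-Glo luminescence; curve fitting and curve-class assignment.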
# TDP1 cell noCPT: qHTS for Inhibitors of human tyrosyl-DNA phosphodiesterase 1 (TDP1): qHTS in cells in absence of CPT | DT40 Tdp1-/- hTDP1 cells, no CPT, ATP luminescence, 48 h | Potency, µM (highest dose often 46.2 µM), without a hit: at the highest dose activity change, negative = growth inhibition, most hits filed as inhibitors | hit rate 15% among 420,000 | AID 686978, 2013; further: potency means the concentration at half of the fitted maximal effect; nearly all actives have a fitted effect of over 55% in size
#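 A cellular qHTS used chicken DT40 cells lacking endogenous Tdp1 but carrying stably transfected human TDP1. Compounds were applied without camptothecin, and cell growth kinetics were judged by ATP-dependent luminescence after ≥48 hr.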
# DT40 TDP1 CPT: growth inhibition of DT40 Tdp1-/-;hTDP1 cells with camptothecin (screen for TDP1 inhibitors); chicken DT40 Tdp1-/-;hTDP1 cells + 20 nM CPT, ATP luminescence, 48 h; Potency, µM (doses to about 46.2 µM), inactives show top-dose activity change, negative = growth inhibition, usual class: inhibitors; hit rate 12% among 420,000; further: potency means the concentration at half of the fitted maximal effect; nearly all actives have a fitted effect of over 55% in size
#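 Chicken DT40 Tdp1-/- cells complemented with human TDP1, 400 cells/well, exposed to compounds plus 20 nM camptothecin for at least 48 h at 37 C; viability read as ATP content by CellTiter-Glo luminescence.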
# HT1080 IDH1KD tx: kills HT-1080 cells with IDH1 knockdown; HT-1080 IDH1 knockdown viability, ATP luminescence, 48 h; Potency, µM (series often up to 46.1 µM), inactives show top-dose activity, negative = toxicity, actives largely listed as cytotoxic; hit rate 2% among 360,000; AID 686971;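 further: potency means the concentration at half of the fitted maximal effect; 0% = DMSO wells and -100% = cell-free medium wells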
#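 HT-1080-IDH1KD cells (IDH1 knocked down), 750/well in RPMI with 5% FBS, treated with compound 48 h at 37 degrees C. Viability by CellTiter-Glo luminescence, normalised to DMSO and no-cell wells; concentration-response curves classed.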
# * = called active by the depositor; ? = inconclusive; nt = not tested or not shown. Unless noted, the call rests on the fitted dose curve; in most records, active means well fitted curve in the direction sought with a large enough effect; inconclusive means small, poorly fitted or top-dose-only effect, or another doubt; inactive means no such curve, though single readings can be large; an effect the other way counts as inactive or inconclusive. Unless noted, on the % scale 0 is the no-effect control and ±100 the full control effect.
SMILES,IL-1B inflam inh,HT1080-NT tox,TDP1 cell noCPT,DT40 TDP1 CPT,HT1080 IDH1KD tx
CCNC(=S)N/N=C(\C)c1cccc(OC)c1,5,-1%,11%,2%,0%
CCOC(=O)C1=NN(c2ccc(Cl)cc2)C(=O)C1,-8,-6%,?,?,-1%
CCOC(=O)c1cccc(NC(=O)Cc2ccc(NC(=O)N3CCCCc4ccccc43)cc2)c1,nt,nt,4.6µM*,5.2µM*,nt
CC1=C(C(=O)N(C(C)C)C(C)C)CC(CC(=O)NCc2cccs2)C(=O)N1Cc1ccc(C(C)(C)C)cc1 (stereo unspecified),-59*,?,23µM*,?,?
CC1CC(C)CN(C(=O)c2ccc3c(c2NCCO)C(=O)c2ccccc2C3=O)C1 (stereo unspecified),-23,?,23µM*,29µM*,?
CCCCCc1c(-c2ccccc2F)ncn1CCc1ccccc1OC,-95*,?,18µM*,16µM*,?
O=C(NC1CC1)c1cccc(S(=O)(=O)Nc2ccccc2F)c1,-6,6%,-4%,3%,1%
CCOC(=O)c1cc(-c2ccccc2)n(CC(=O)N(C)c2ccc(OC)cc2)c1C,nt,nt,23µM*,?,nt
Cc1cccc2cc(CN(Cc3nnnn3C3CCCCC3)C3CCCC3)c3nnnn3c12,?,16%,?,21µM*,9%
CN(C(=O)c1ccc(NC(=O)Cc2ccc(NC(=O)C3CCCN(C(=O)c4ccccc4)C3)cc2)cc1)C1CCCC1 (stereo unspecified),24,2%,-21%,?,2%
Cc1nc(C)n(CC(C)C(=O)N2CCN(S(=O)(=O)c3ccc(Cl)cc3)CC2)n1 (stereo unspecified),44,-4%,-8%,11%,12%
C[C@@H]1CN([C@H](C)CO)C(=O)CCCn2cc(nn2)CO[C@H]1CN(C)C(=O)Nc1ccccc1,26,13%,13%,-27%,10%
COc1ccc2cc3cc(C(=O)NCCc4ccccc4)sc3nc2c1Cl,nt,nt,16µM*,12µM*,nt
Cc1ccc(OCC(=O)c2c[nH]c3ccccc23)c([N+](=O)[O-])n1,42,-6%,4%,-26%,-2%
Cc1ccc(CNS(=O)(=O)c2ccc(N3CCCCS3(=O)=O)cc2)cc1,nt,nt,16µM*,12µM*,nt
Clc1ccc(OCCn2c(-c3ccco3)nc3ccccc32)cc1,0,-5%,?,?,-24%
CC(C(=O)NCc1ccccc1)n1ccc2cc(S(=O)(=O)N3CCCC3)ccc21 (stereo unspecified),nt,nt,18µM*,?,nt
CCCS(=O)(=O)NC(=O)C1(C)CCN(C(=O)c2c(C)noc2C)C1 (stereo unspecified),0,30%,0%,-3%,10%
O=[N+]([O-])c1ccc(C2Nc3cccc4cccc(c34)N2)cc1,-1,2%,-23%,-16%,3%
C#CCOCCOCCOCCNc1nc(N2CCN(C(=O)CCCCCCCCCCNC(=O)[C@H]([C@@H](C)CC)n3cc(CCCCCN)nn3)CC2)nc(N2CCN(C(=O)CCCCCCCCCCNC(=O)[C@H](CCCCN)n3cc(CCCC(=O)O)nn3)CC2)n1,-88*,9%,-26%,-21%,-9%
COc1ccc(CNc2nc3c(S(=O)(=O)c4ccccc4)nnn3c3ccc(Cl)cc23)cc1,nt,nt,-27%,?,nt
OCC(O)C(O)C(O)CO (stereo unspecified),nt,nt,5%,-10%,nt
COc1ccc2cc3cc(C(=O)N4CCN(c5ccccn5)CC4)oc3nc2c1,6,10%,18µM*,?,2%
CCCCOc1ccc(CNC(=O)c2ccc(NC(=O)N3CCCCc4ccccc43)cc2)cc1,nt,nt,26µM*,18µM*,nt
O=C(N/N=C/c1ccccn1)c1cc(-c2ccc(Br)cc2)nc2ccccc12,-96*,?,1.8µM*,2.6µM*,?
SMILES,IL-1B inflam inh,HT1080-NT tox,TDP1 cell noCPT,DT40 TDP1 CPT,HT1080 IDH1KD tx
Clc1ccc(-c2csc(N/N=C/c3cccnc3)n2)c(Cl)c1,95,?,?,?,-12%
O=C(O)C(Cc1c[nH]c2ccccc12)NS(=O)(=O)c1ccc(Cl)c(C(F)(F)F)c1 (stereo unspecified),22,6%,0%,0%,6%
CN1CCN(CC(O)(c2ccc(Cl)cc2)c2ccc(Cl)cc2)CC1,-85*,18µM*,21µM*,?,21µM*
COCCNC(=S)N/N=C(\C)c1cccc(C(F)(F)F)c1,-9,20%,21µM*,?,19%
NC(=O)C1CCN(c2oc(-c3cccs3)nc2S(=O)(=O)c2ccc(Cl)cc2)CC1,-55*,2%,0%,11%,-14%
C/C(=N\NC(=O)COc1ccc(C(C)(C)C)cc1)c1cc2ccccc2o1,-25,-1%,?,0%,-17%
COc1ccc(C(=O)Nc2nc3ccccc3n2CCOc2ccc(Cl)cc2)cc1,nt,nt,13µM*,?,nt
CC(=O)Nc1ccc(-c2csc(NC(=O)Cc3cccc(F)c3)n2)cc1,?,?,23µM*,?,?
NC(=O)c1ccc(NC(=O)COc2ccc([N+](=O)[O-])cc2Cl)cc1,2,-6%,-25%,-22%,-1%
C[n+]1cc[nH]c1SCC(=O)c1ccccc1,19,0%,-5%,-3%,7%
O=C1NC(c2ccc3c(c2)OCO3)Oc2ccccc21 (stereo unspecified),-17,4%,-7%,-7%,-8%
O=C(NC1(Cc2ccccc2)CCN(CCc2cccs2)C1=O)c1ccccc1 (stereo unspecified),-13,-9%,?,26µM*,3%
Cc1ccc(CNc2ccc(-c3nc(-c4ccco4)no3)cc2[N+](=O)[O-])cc1,nt,nt,-15%,-27%,nt
C[C@@H](C[C@H](N)C(=O)O)C(=O)O,nt,nt,-22%,-24%,nt
